About 7,900 targets were measured; listed, in parts, are those with a hit and a random draw of the rest. About 0.6% of all pairs of compound and target were hits.
Key:
Assay in all cases: log2 fold change, soluble protein after heating vs DMSO (PISA); higher = thermal stabilisation; K562 cells, 10 uM, 30 min; active = over 0.2 and 3.5 SD of the protein, either way, in both replicates (recomputed)
[1] = compound: CN1CCN(CCOc2cc(OC3CCOCC3)c3c(Nc4c(Cl)ccc5c4OCO5)ncnc3c2)CC1 [saracatinib]
Procedure, shortened: (§1)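 K562 cells at 2×10^6 cells/mL were exposed to 10 μM compound for 30 min, then aliquots were heated for 3 min across 48°C-58°C, pooled, and extracted in PBS containing 0.5% NP-40 at 4°C. The supernatant after 21,000xg for 90 min was taken as soluble protein and measured by TMTpro 16plex LC-MS/MS with channel sums equalised. Thermal stability is reported relative to control samples, with values from duplicates. Fold changes are given on a log2 scale.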

[2] = compound: CNC(=O)C1=CC=CC=C1NC2=NC(=NC=C2Cl)NC3=C(C=C(C=C3)N4CCOCC4)OC
Procedure, shortened: as §1

[3] = compound: CNC(=O)c1ccc(Nc2ncc(C(F)(F)F)c(NCc3nccnc3N(C)S(C)(=O)=O)n2)cc1 [defactinib]
Procedure, shortened: as §1

[4] = compound: CNCc1ccc(-c2[nH]c3cc(F)cc4c3c2CCNC4=O)cc1 [rucaparib]
Procedure, shortened: as §1

[5] = compound: CNc1nc(-c2ccc3c(N)n[nH]c3c2)cc(N2C[C@@H](C(=O)NC3CCCCC3)CC[C@H]2C)n1
Procedure, shortened: as §1

[6] = compound: COC(=O)N[C@@H](C)CNc1nccc(-c2cn(C(C)C)nc2-c2cc(Cl)cc(NS(C)(=O)=O)c2F)n1 [encorafenib]
Procedure, shortened: as §1

[7] = compound: COC(=O)[C@H](CCSC)NC(=O)C1=C(C=C(C=C1)NC[C@H](CS)N)C2=CC=CC=C2
Procedure, shortened: as §1

[8] = compound: COC1=CC=C(C=C1)CN2C=CC3=C2C=C(C=C3)C(=O)NO
Procedure, shortened: as §1

[9] = compound: COc1cc(Nc2ncc3c(n2)-c2ccc(Cl)cc2C(c2c(F)cccc2OC)=NC3)ccc1C(=O)O [alisertib]
Procedure, shortened: as §1

[10] = compound: COc1cc2ncnc(Nc3ccc(F)c(Cl)c3)c2cc1OCCCN1CCOCC1 [gefitinib]
Procedure, shortened: as §1

[11] = compound: COc1cccc2cc(-c3nc([C@H]4CC[C@H](C(=O)O)CC4)n4ncnc(N)c34)[nH]c12
Procedure, shortened: as §1

[12] = compound: CS(=O)(=O)N1CCN(Cc2cc3nc(-c4cccc5[nH]ncc45)nc(N4CCOCC4)c3s2)CC1 [pictilisib]
Procedure, shortened: as §1

[13] = compound: COc1cc2nc(-c3cc(F)ccc3O)nc(N[C@@H]3CNC[C@H]3C(C)(C)O)c2cc1OC
Procedure, shortened: as §1

[14] = compound: CS(=O)(=O)CCNCc1ccc(-c2ccc3ncnc(Nc4ccc(OCc5cccc(F)c5)c(Cl)c4)c3c2)o1 [lapatinib]
Procedure, shortened: as §1

[15] = compound: CN1CCN(c2nc(C3=C(c4c[nH]c5ccccc45)C(=O)NC3=O)c3ccccc3n2)CC1 [sotrastaurin]
Procedure, shortened: as §1

[16] = compound: CN1CC[C@H](c2c(O)cc(O)c3c(=O)cc(-c4ccccc4Cl)oc23)[C@H](O)C1 [alvocidib]
Procedure, shortened: as §1

[17] = compound: CN1CCc2c(c3ccccc3n2Cc2ccc(C(=O)NO)cc2)C1 [Tubastatin A]
Procedure, shortened: as §1

[18] = compound: CON(C)C(=O)N1N=C(c2cc(F)ccc2F)S[C@@]1(CCCN)c1ccccc1 [filanesib]
Procedure, shortened: as §1

[19] = compound: CO[C@H]1C[C@@H]2CC[C@@H](C)[C@@](O)(O2)C(=O)C(=O)N2CCCC[C@H]2C(=O)O[C@H]([C@H](C)C[C@@H]2CC[C@H](n3cnnn3)[C@H](OC)C2)CC(=O)[C@H](C)/C=C(\C)[C@@H](O)[C@@H](OC)C(=O)[C@H](C)C[C@H](C)/C=C/C=C/C=C/1C [zotarolimus]
Procedure, shortened: as §1

[20] = compound: COc1cc(C(=O)O)ccc1NC(=O)[C@@H]1N[C@@H](CC(C)(C)C)[C@](C#N)(c2ccc(Cl)cc2F)[C@H]1c1cccc(Cl)c1F [idasanutlin]
Procedure, shortened: as §1

Measured: log2 fold change

DERPC (UniProt P0CG12)
Chain of UniProt P0CG12 (P0CG12 whole entry, looked up): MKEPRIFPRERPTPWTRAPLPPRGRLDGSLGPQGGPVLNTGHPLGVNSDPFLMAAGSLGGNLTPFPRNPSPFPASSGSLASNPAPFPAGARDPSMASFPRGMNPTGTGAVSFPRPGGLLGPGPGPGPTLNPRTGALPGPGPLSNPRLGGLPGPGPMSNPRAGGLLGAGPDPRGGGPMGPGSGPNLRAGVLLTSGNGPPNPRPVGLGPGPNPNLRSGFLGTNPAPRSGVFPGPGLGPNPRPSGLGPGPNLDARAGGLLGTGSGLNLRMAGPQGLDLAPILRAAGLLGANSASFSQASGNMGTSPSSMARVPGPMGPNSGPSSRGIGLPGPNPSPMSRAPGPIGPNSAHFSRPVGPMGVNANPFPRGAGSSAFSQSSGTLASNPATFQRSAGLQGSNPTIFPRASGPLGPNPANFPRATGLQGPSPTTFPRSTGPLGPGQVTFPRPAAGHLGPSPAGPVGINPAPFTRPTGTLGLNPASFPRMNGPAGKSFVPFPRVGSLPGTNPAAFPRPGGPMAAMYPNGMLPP
inactive: [1] -0.168 | [2] 0.08 | [3] -0.153 | [4] -0.001 | [5] -0.071 | [6] -0.109 | [7] 0.063 | [8] -0.016 | [9] 0.021 | [10] 0.099 | [11] 0.086 | [12] -0.107

CTNNBL1 (UniProt Q8WYA6)
inactive: [3] -0.513 | [4] 0.137 | [6] 0.121 | [7] -0.19 | [13] -0.008 | [14] -0.581

DYNC1I2 isoform 2 (UniProt Q13409)
inactive: [15] 0.062 | [16] 0 | [17] -0.028 | [2] -0.021 | [4] -0.034 | [6] -0.108 | [8] 0.093 | [18] 0.203 | [19] -0.085 | [20] 0.201 | [9] 0.066 | [13] 0.06 | [11] 0.051 | [14] -0.002

ENTPD7 (UniProt Q9NQZ7)
Chain of UniProt Q9NQZ7 (Q9NQZ7 whole entry, looked up): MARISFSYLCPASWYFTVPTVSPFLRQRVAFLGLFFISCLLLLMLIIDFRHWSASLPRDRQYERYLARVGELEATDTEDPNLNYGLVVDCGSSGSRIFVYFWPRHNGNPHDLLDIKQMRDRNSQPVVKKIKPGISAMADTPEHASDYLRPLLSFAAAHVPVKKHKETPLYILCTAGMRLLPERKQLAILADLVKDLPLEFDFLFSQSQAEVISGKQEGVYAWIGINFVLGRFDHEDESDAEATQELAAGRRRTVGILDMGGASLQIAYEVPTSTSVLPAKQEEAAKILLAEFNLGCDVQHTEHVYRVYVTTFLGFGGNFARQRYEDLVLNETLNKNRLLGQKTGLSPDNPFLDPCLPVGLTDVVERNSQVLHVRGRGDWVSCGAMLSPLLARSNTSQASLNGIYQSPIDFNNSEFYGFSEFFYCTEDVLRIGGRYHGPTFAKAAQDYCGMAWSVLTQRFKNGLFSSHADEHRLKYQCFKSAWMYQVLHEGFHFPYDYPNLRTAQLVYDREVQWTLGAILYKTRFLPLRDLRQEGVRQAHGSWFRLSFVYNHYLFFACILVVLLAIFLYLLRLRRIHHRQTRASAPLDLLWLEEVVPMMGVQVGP
inactive: [1] 0.155 | [15] 0.17 | [17] 0.064 | [2] -0.162 | [4] -0.078 | [5] 0.136 | [6] -0.26 | [8] -0.031 | [18] -0.268 | [9] -0.054 | [13] 0.06 | [10] -0.026 | [11] 0.03 | [14] 0.099

EPHB4 (UniProt P54760)
Chain of UniProt P54760 (P54760 whole entry, looked up): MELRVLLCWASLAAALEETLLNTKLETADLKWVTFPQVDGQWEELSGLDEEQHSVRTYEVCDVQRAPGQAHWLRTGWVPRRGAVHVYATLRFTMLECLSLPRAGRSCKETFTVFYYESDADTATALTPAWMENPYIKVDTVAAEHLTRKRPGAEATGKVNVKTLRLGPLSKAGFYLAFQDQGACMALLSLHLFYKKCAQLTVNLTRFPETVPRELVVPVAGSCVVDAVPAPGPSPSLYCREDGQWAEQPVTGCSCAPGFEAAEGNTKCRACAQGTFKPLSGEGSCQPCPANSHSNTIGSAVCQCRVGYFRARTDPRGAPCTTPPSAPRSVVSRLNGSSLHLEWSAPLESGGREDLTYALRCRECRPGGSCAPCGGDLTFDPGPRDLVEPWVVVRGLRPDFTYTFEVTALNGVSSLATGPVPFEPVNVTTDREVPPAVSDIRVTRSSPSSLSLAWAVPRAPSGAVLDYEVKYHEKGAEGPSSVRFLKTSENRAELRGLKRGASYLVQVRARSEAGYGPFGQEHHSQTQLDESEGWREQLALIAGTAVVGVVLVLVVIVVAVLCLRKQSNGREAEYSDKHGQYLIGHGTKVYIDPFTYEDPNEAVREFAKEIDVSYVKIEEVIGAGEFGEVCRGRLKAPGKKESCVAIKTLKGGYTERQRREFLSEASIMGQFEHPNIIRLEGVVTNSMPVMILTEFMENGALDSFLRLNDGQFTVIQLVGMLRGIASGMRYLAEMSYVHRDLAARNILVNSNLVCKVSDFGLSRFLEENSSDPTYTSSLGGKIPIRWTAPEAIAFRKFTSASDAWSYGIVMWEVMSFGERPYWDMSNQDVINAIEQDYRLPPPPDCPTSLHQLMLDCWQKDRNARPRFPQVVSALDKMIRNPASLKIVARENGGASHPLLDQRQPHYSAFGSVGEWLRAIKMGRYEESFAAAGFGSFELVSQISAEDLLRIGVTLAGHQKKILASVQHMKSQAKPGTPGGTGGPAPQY
inactive: [15] -0.057 | [18] 0.134 | [9] -0.017 | [13] 0.395 | [14] 0.08
active: [11] -0.937

FAM118B (UniProt Q9BPY3)
inactive: [15] -0.02 | [16] -0.142 | [17] 0.019 | [2] 0.088 | [3] -0.113 | [4] 0.041 | [6] 0.029 | [7] -0.037 | [8] 0.028 | [18] -0.196 | [19] 0.011 | [20] -0.034 | [9] -0.049 | [13] 0.017 | [10] 0.031 | [11] 0.129 | [14] 0.018 | [12] 0.099

ERF (UniProt P50548)
inactive: [15] -0.058 | [17] 0.377 | [2] 0.069 | [18] 0.328 | [12] 0.148

DOP1A (UniProt Q5JWR5)
inactive: [2] -0.052 | [3] 0.164 | [7] -0.083 | [9] -0.013 | [11] 0.02

ENTR1 (UniProt Q96C92)
active: [7] -0.486
inactive: [1] -0.131 | [2] -0.03 | [3] 0.022 | [5] -0.039 | [13] -0.065 | [14] 0.075

DBNL (UniProt Q9UJU6)
inactive: [16] -0.142 | [19] -0.324

DDX11 (UniProt Q96FC9)
active: [11] 0.437
inactive: [1] -0.016 | [15] -0.248 | [17] -0.034 | [2] -0.035 | [3] -0.052 | [5] -0.005 | [7] 0.118 | [8] -0.069 | [18] 0.144 | [20] -0.05 | [9] 0.088 | [13] 0.047 | [10] -0.009 | [14] -0.045

EGR1 (UniProt P18146)
Chain of UniProt P18146 (P18146 whole entry, looked up): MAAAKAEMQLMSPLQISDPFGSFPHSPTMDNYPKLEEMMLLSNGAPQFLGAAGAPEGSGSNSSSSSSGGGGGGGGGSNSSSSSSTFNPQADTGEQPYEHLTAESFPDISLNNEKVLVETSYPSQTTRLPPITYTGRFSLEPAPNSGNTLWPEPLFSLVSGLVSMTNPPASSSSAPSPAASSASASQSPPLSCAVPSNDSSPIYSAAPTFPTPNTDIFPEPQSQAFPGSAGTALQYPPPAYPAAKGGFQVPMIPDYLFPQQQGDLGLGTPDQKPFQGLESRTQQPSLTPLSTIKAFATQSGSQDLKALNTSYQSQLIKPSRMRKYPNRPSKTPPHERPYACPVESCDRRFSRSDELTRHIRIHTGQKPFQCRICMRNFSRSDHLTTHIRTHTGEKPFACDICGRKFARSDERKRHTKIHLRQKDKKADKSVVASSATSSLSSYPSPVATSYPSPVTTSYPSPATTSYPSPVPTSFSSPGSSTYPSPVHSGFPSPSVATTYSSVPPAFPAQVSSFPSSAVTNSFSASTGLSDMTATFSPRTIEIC
inactive: [15] -0.481 | [16] -0.604 | [17] 0.129 | [2] -0.147 | [7] 0.041 | [18] 0.463 | [19] 0.125 | [20] 0.164 | [9] -0.54 | [13] -0.24 | [10] -0.183 | [11] 0.079 | [14] 0.067 | [12] -0.362
active: [3] -0.841

ELOVL7 (UniProt A1L3X0)
Chain of UniProt A1L3X0 (A1L3X0 whole entry, looked up): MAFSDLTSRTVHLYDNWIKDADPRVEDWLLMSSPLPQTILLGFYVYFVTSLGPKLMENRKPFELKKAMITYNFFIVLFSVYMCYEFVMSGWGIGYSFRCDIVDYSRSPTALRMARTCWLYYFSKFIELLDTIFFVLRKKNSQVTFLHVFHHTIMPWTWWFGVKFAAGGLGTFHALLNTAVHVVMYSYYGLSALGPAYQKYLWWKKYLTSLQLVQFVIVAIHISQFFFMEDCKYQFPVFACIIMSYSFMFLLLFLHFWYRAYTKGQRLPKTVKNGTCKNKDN
inactive: [1] -0.018 | [16] -0.101 | [17] -0.002 | [2] -0.112 | [5] -0.093 | [19] 0.012 | [20] -0.118

FAM207A (UniProt Q9NSI2)
Chain of UniProt Q9NSI2 (Q9NSI2 whole entry, looked up): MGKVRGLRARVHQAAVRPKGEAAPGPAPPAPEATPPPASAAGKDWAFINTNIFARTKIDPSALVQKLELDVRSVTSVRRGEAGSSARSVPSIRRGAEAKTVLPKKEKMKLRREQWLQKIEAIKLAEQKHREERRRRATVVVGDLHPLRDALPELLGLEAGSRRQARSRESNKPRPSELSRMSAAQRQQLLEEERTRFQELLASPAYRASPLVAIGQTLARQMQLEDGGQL
inactive: [1] 0.005 | [15] -0.115 | [17] 0.106 | [2] 0.028 | [3] 0 | [4] 0.064 | [5] 0.007 | [6] 0.149 | [7] 0.031 | [8] -0.034 | [18] 0.238 | [20] 0.009 | [9] 0.238 | [13] 0.108 | [10] -0.124 | [11] -0.146 | [14] 0.041 | [12] -0.097

FAM117B (UniProt Q6P1L5)
Chain of UniProt Q6P1L5 (Q6P1L5 whole entry, looked up): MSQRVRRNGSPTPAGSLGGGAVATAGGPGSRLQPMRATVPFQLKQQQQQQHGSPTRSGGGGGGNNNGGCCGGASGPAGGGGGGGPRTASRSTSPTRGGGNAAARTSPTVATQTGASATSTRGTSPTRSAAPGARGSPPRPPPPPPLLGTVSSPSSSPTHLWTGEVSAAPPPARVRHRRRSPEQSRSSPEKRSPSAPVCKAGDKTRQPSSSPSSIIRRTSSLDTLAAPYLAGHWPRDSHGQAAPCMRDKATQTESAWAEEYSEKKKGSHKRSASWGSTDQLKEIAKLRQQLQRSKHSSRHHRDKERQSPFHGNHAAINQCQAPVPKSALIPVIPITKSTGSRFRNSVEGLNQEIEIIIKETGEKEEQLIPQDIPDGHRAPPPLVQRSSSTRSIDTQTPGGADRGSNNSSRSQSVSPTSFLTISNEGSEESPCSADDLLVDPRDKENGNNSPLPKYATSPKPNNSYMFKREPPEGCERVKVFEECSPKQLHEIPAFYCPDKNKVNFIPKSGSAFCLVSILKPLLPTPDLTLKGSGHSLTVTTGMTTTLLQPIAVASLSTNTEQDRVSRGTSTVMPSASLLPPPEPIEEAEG
inactive: [1] -0.004 | [16] -0.117 | [17] 0.084 | [2] -0.035 | [3] -0.494 | [4] -0.013 | [5] -0.223 | [6] -0.092 | [7] -0.341 | [8] 0.053 | [19] 0.007 | [20] -0.062 | [12] 0.208

DHPS (UniProt M0R1T2)
inactive: [15] -0.06 | [18] -0.057

FAM135A (UniProt Q9P2D6)
inactive: [15] -0.192 | [2] 0.004 | [3] -0.131 | [7] 0.003 | [18] 0.13 | [10] 0.052

DDB1 isoform 2 (UniProt Q16531)
Chain of UniProt Q16531 (Q16531 whole entry, looked up): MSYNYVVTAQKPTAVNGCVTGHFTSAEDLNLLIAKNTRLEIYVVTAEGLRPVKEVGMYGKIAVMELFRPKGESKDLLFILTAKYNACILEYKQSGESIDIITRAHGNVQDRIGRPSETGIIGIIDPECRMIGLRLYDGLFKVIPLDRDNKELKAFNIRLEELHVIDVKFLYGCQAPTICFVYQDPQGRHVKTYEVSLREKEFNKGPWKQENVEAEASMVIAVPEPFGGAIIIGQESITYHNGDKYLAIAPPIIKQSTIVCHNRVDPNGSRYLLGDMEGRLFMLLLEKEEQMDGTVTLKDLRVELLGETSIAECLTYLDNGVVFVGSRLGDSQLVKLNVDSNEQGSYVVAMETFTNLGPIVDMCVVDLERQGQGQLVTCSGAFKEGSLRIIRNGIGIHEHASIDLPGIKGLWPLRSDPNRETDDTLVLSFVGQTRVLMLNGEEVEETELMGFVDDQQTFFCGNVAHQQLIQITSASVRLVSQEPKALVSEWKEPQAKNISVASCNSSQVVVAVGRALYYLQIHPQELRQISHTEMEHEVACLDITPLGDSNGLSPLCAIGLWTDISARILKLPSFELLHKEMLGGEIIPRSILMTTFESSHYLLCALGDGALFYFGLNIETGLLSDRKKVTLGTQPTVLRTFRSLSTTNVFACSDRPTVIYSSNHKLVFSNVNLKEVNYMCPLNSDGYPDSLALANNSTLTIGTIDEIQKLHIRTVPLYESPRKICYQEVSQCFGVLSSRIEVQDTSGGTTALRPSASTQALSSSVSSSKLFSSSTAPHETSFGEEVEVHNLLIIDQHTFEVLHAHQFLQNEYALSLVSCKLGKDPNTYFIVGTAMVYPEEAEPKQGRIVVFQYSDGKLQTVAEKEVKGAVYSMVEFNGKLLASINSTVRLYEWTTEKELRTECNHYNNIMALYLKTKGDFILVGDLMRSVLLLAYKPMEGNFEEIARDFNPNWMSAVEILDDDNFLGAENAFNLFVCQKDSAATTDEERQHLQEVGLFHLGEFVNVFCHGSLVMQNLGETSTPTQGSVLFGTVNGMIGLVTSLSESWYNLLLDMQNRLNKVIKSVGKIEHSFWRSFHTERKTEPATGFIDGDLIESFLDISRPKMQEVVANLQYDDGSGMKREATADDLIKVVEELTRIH
inactive: [15] 0.053 | [4] -0.067 | [6] -0.041 | [18] 0.077 | [12] 0.094

DLK1 (UniProt P80370)
inactive: [1] 0.021 | [16] 0.03 | [3] -0.08 | [4] -0.023 | [5] -0.09 | [6] -0.032 | [7] 0.159 | [8] -0.021 | [19] -0.095

DCAF4 (UniProt Q8WV16)
inactive: [1] -0.097 | [15] 0.027 | [4] -0.346 | [5] 0.193 | [6] 0.103 | [18] 0.018 | [9] -0.076 | [10] -0.012 | [11] 0.005 | [12] 0.074

From the supplement of paper PMC10849652
